Screening data from PubChem BioAssay.
TGFb SMAD3 inh = inhibitors of TGF-b signaling. HepG2 CAGA-GFP TGF-b/SMAD3 reporter, GFP fluorescence, 18 h; TGF-beta stimulated, 500 pg/mL final. Potency, µM (doses to about 46.1 µM), usual class: inhibitors. 410,000 tested, 1.2% active. AID 588855; note: nearly all actives have a fitted effect of over 65% in size
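Per well, imaged GFP fluorescence of HEPG2 CAGA-GFP cells gives the signal; cells get compound, then TGF-beta (500 pg/mL final), 18 h at 37 degrees C; %Activity versus -TGF-beta and +DMSO controls.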
DRD3 agonist = activates the human D3 dopamine receptor | P35462 | D3R DiscoveRx beta-arrestin cells, luminescence, 90 min | max activation, % | 410,000 tested, 0.58% active; in the data active = max activation above about 30%
Target sequence (P35462 whole entry, looked up): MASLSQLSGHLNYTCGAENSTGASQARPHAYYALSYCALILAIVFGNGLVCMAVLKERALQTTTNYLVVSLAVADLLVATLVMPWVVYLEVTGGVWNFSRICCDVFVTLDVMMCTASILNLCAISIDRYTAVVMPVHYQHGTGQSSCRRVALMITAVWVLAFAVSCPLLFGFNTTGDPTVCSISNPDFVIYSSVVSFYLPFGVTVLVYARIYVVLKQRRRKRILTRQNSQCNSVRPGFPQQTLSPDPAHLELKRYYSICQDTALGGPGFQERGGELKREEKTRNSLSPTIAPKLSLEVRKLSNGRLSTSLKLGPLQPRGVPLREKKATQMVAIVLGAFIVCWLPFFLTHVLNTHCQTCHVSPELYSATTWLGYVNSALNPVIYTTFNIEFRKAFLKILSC
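Cells at 1500/well, incubated overnight, then treated with pinned compounds (dopamine as control) for 90 min at 37 degrees C. DiscoveRx reagent added for 30 - 60 minutes at room temperature; luminescence read.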
D3 antag = antagonists of human D3 dopamine receptor; D3R cells, DiscoveRx beta-arrestin luminescence, antagonist mode; hits give low values; max response, negative = inhibition, %; 360,000 tested, 2.5% active; AID 652054; in the data active = max response below about -50%; inconclusive = no clear call, values can overlap the other calls
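Cells expressing the human receptor were seeded at 1500 cells/well, incubated overnight at 37 degrees C in 5% CO2, then exposed to library compounds with dopamine controls for 90 minutes at 37 degrees C before luminescent detection.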
S2 tox = reduces viability in counter-screen for ATXN expression inhibitors. 400,000 tested, 0.49% active. Potency, µM (titrated, usually from 56.7 µM), hits mostly cytotoxic. S2 cells (HEK-293 line with an ATXN2-luciferase reporter) viability, CellTiter-Fluor protease fluorescence, 24 h; note: nearly all actives have a fitted effect of over 40% in size
ATXN2 expr inh = inhibitors of ATXN2 expression | HEK-293 ATXN2-luciferase reporter, luminescence, 24 h | Potency, µM (top dose mostly 57 µM), usual class: inhibitors | 360,000 tested, 0.72% active | AID 1745845; note: nearly all actives have a fitted effect of over 55% in size
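ATXN2-luciferase reporter cells (luciferase flanked by upstream and downstream ATXN2 gene portions) were treated 24 h at 37 °C with compounds at up to 57 uM. SteadyGlo luminescence gave expression; GF-AFC fluorescence gave viability.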
HepG2 tox = kills HepG2 cells in TGF-b inhibitor counter-screen; 410,000 tested, 0.76% active; Potency, µM (highest dose often 46.1 µM), actives largely listed as cytotoxic; HepG2 CAGA-GFP viability, ATP luminescence, 18 h
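CellTiter-Glo luminescence gave cytotoxicity after 18 hours at 37 degrees C. The cells were HepG2 CAGA-GFP in 1% FBS DMEM, stimulated with 500 pg/mL TGF-beta after compound addition. %Activity was normalised to no-cell wells (complete cell-killing) and DMSO (no toxicity), and curves were fitted and classified.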
Numbers stand for hits; n = inactive; u = inconclusive; x = no result given; ! = not confirmed by another sample. A selection: hits, their analogues and other compounds. The true share with any hit is near 4.8%. Unless noted, calls come from the whole dose curve; as a rule, active = well fitted curve in the direction sought with a large enough effect; inconclusive = small, poorly fitted or top-dose-only effect, or another doubt; inactive = no such curve, though single readings can be large; an effect the other way counts as inactive or inconclusive.

SMILES | TGFb SMAD3 inh | DRD3 agonist | D3 antag | S2 tox | ATXN2 expr inh | HepG2 tox
Cc1c(C(=O)c2ccc(Cl)c(Cl)c2)cnc2cc3c(cc12)OCO3 | n | n | -56 | n | n | n
Oc1ccc(CCNc2c3ccccc3nc3ccccc23)cc1O | u | 124.0 | n | u | u | n
COc1cccc2nccc(/C=C/c3ccc(N(C)C)cc3)c12 | n | x | x | x | x | n
C=CCc1cc(OC)ccc1OCCOCCC(C(=O)OCC)C(=O)OCC | n | n | n | n | n | n
Cc1ccc(NC(=O)c2cc(S(=O)(=O)N3CCCC3)cn2C)cc1 | n | n | n | n | n | n
CCN1C(=O)N[C@@H](c2cccc(C(F)(F)F)c2)C(C(=O)OC)=C1C | n | n | n | n | n | n
O=c1c2cccnc2n(Cc2ccccc2F)c(=O)n1Cc1ccc(F)cc1 | n | n | x | n | n | n
COC(=O)c1cc(S(=O)(=O)N2CCOCC2)c(Cl)cc1N1CCOCC1 | u | n | u | n | n | n
Nc1ncnc2c1ncn2[C@@H]1O[C@H](CNC(=O)[C@@H]2CCN2)[C@@H](O)[C@H]1O | n | n | n | n | n | n
O=[N+]([O-])/C=C/c1cc2ccccc2[nH]1 | u | n | n | u | x | 20µM
Cc1ccc(S(=O)(=O)N2CCC(C(=O)NCCc3ccc(S(N)(=O)=O)cc3)CC2)cc1 | n | 37 | n | n | n | n
CCCOc1ccc(OCCOCCN2CCc3ccccc3C2)cc1 | n | n | -70.4 | n | n | n
CN(C)CCNC(=O)c1ccc(-n2c(-c3ccccc3)cc3c2CCCC3)cc1 | u | n | x | x | x | 18µM
CCOC(=O)c1ccc(NC(=O)CC2C(=O)N(c3ccc(F)cc3)C(=O)N2Cc2cccnc2)cc1 (configuration not stated) | n | n | x | x | x | n
O=C(O)CCNc1ccc(NCCC(=O)O)c2c1C(=O)c1ccccc1C2=O | n | n | -82 | u | x | n
COc1cc(OC)c(NC(=O)CSC2=Nc3ccccc3N=C(c3ccc(F)cc3)C2)cc1Cl | n | n | x | n | n | n
COc1ccc(Cl)cc1Cn1c(C)c(C(=O)NCc2ccccc2C(F)(F)F)sc1=O | n | n | u | n | n | n
O=C(Cc1csc(NC(=O)Nc2ccc(Cl)cc2)n1)NCc1ccccn1 | u | n | n | n | n | n
Cc1[nH]cnc1C[C@H]1CCc2c(C)c3ccccc3n2C1=O | x | x | x | n | x | x
CCOc1ccc(NC(=O)Nc2cc(C(C)C)c(O)cc2C)cc1 | n | n | n | n | n | n
CN(C)S(=O)(=O)N(CC(=O)Nc1ccccc1)c1ccccc1 | n | n | -54.0 | n | n | n
CC1CCN(C(=O)CSc2c(C(C)C)cnc3c2c(=O)n(C)c(=O)n3C)CC1 | n | n | x | x | x | n
CCc1c(C)nc(SCc2nc(-c3ccccc3C)no2)[nH]c1=O | n | n | x | x | x | n
COc1ccc(CCNC(=O)COc2ccc(S(=O)(=O)NC3CCCCC3)cc2Cl)cc1 | 14µM | n | n | x | u | n
COc1cccc(CN2CCC3(CCC(CNC(=O)c4ccccc4)O3)CC2)c1 (configuration not stated) | x | x | x | n | x | x
SMILES | TGFb SMAD3 inh | DRD3 agonist | D3 antag | S2 tox | ATXN2 expr inh | HepG2 tox
O=C(O)c1cccc(N/N=C/c2cccs2)c1 | n | n | n | u | 10µM | n
N#Cc1cc2ccccc2nc1N | u | n | n | n | n | 0.28µM
Cc1c(NC(=O)c2ccc(F)cc2)c(=O)n(-c2ccccc2)n1C | n | n | n | n | n | n
COc1ccccc1-n1c(=S)[nH]c2c(sc(=S)n2-c2ccccc2C)c1=O | n | 56.3 | -77.7 | n | n | n
O=C(N/N=C/c1cc(O)ccc1Br)c1cccnc1 | n | n | n | u | 2.82µM | n
COC(=O)N/N=C/c1cn(Cc2ccccc2F)c2ccccc12 | u | n | n | n | n | n
NC(=O)C1CCN(S(=O)(=O)c2ccc(N3CCCCS3(=O)=O)cc2)CC1 | n | n | x | x | x | n
CCCCNC(=O)c1cc2c(=O)n(CC)c3ccccc3c2s1 | n | n | n | n | n | n
CCCC(=O)N1CCN(c2nc3ccc(F)cc3s2)CC1 | n | n | x | x | x | n
N=c1n(CCN2CCCCC2)c2ccccc2n1CC(O)COc1ccccc1 (configuration not stated) | 11µM! | n | n | 25µM! | u | n
CC(C)N(CCCNC(=O)Nc1ccc(C(C)(C)C)cc1)C[C@H]1O[C@@H](n2cc(Br)c3c(N)ncnc32)[C@H](O)[C@H]1O | x | x | x | x | 22µM | x
COc1ccc(C(OCC(O)CNCCc2ccccc2)c2ccc(OC)cc2)cc1 (configuration not stated) | u | n | -58 | u | u | n
Cc1cc(=O)oc2cc(NS(=O)(=O)c3ccccc3)ccc12 | n | n | n | x | n | n
O=[N+]([O-])c1cc(C(F)(F)F)ccc1NCCNC(=S)Nc1ccc(Cl)cc1 | 5.01µM | n | n | u | u | 10µM
CCN(c1ccccc1)c1nc(N)nc(C#N)n1 | n | x | x | x | x | n
O=C(C1CCC1)N1CCN(c2ccnc3cc(Cl)ccc23)CC1 | n | n | n | u | x | n
CCCCCCCCCCCCOCCO | x | x | x | n | n | x
Cc1cccc(C)c1OCc1nnc(SCC(=O)NCc2ccccc2)o1 | n | 38 | n | n | n | n
COc1cccc(N(Cc2nnc3n2CCCCC3)C(=O)Nc2cccc(Cl)c2)c1 | n | n | x | n | n | n
NC(=O)c1cccc(Nc2nc(C(N)CCc3ccccc3)cs2)n1 (configuration not stated) | n | n | n | n | n | n
COc1cc(-c2noc(C)c2C#Cc2ccsc2)cc(OC)c1OC | 11µM | n | n | n | n | n
O=C(CN1CCN(c2ccccc2F)CC1)c1ccc(O)c(O)c1 | n | n | n | u | n | n
CCCN1C2CCCC1CC(NC(=S)Nc1cccc(C)c1C)C2 (configuration not stated) | n | n | n | n | x | n
COCC(C)NC(=O)CCS(=O)(=O)c1nc(-c2ccc(OC)cc2)cc(C(F)(F)F)n1 (configuration not stated) | 11µM | n | -87 | u | u | n
Cc1ccc(CNC(=O)c2ccccc2NS(C)(=O)=O)cc1 | n | n | n | n | n | n
